Laboratory results from PubChem BioAssay AID1159580 (chemical genetic matrix, 2015).
Values joined by “and” are separate entries in the source; they are usually repeats but may differ in a detail not shown here. Equal entries are not always repeated. Out of some 5,500 compounds screened, about 2,000 (36%) were called active. About 18% were inconclusive and are not listed. No stated cut-off is given here; in the data, active means normalized growth mostly below about 0.91 (no sharp cut-off); inconclusive means no clear call, values can overlap the other calls; inactive means mostly above about 0.92. The list shows a part of the results.

Experiment: chemical genetic growth profiling, strain panel (AID 1159580);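 further: tested at 20 µM; growth read once vehicle control cultures reached saturation at 30 °C; 1 = growth at the plate median or of vehicle wells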
Conditions: S. cerevisiae deletion strains, growth OD

Measured: normalized growth

Cc1ccnc(NS(=O)(=O)c2ccc(N)cc2)n1
inactive: locus YAL013W, strain DEP1, stronger effect = lower value 1 | locus YAL021C, strain ccr4, stronger effect = lower value 0.971 | locus YAL026C, strain drs2, stronger effect = lower value 0.994 | locus YAL030W, strain snc1, stronger effect = lower value 0.999 | locus YBL061C, strain skt5, stronger effect = lower value 0.997 | locus YBR009C, strain hhf1, stronger effect = lower value 1.01 | locus YBR021W, strain FUR4, stronger effect = lower value 0.994 | locus YBR023C, strain chs3, stronger effect = lower value 0.998 | locus YBR171W, strain sec66, stronger effect = lower value 1.02 | locus YBR229C, strain ROT2, stronger effect = lower value 1 | locus YBR231C, strain swc5, stronger effect = lower value 1.01 | locus YBR279W, strain paf1, stronger effect = lower value 1.01 | locus YCL011C, strain gbp2, stronger effect = lower value 0.969 | locus YCL016C, strain dcc1, stronger effect = lower value 0.968 | locus YCL029C, strain bik1, stronger effect = lower value 1.02 | locus YCL061C, strain MRC1, stronger effect = lower value 1.01 | locus YCL069W, strain vba3, stronger effect = lower value 0.998 | locus YCR088W, strain abp1, stronger effect = lower value 1 | locus YDL005C, strain med2, stronger effect = lower value 1 | locus YDL035C, strain GPR1, stronger effect = lower value 1.01 | locus YDL040C, strain nat1, stronger effect = lower value 0.999 | locus YDL074C, strain BRE1, stronger effect = lower value 0.978 | locus YDL101C, strain DUN1, stronger effect = lower value 1.01 | locus YDL134C, strain PPH21, stronger effect = lower value 1.01 | locus YDL185W, strain tfp1, stronger effect = lower value 0.967 | locus YDL192W, strain arf1, stronger effect = lower value 1.02 | locus YDR001C, strain nth1, stronger effect = lower value 0.999 | locus YDR069C, strain doa4, stronger effect = lower value 1.02 | locus YDR101C, strain arx1, stronger effect = lower value 1.01 | locus YDR137W, strain rgp1, stronger effect = lower value 1.03 | locus YDR150W, strain NUM1, stronger effect = lower value 1 | locus YDR159W, strain sac3, stronger effect = lower value 0.968 | locus YDR162C, strain NBP2, stronger effect = lower value 1 | locus YDR195W, strain ref2 1 | locus YDR297W, strain sur2, stronger effect = lower value 1.01 | locus YDR318W, strain mcm21, stronger effect = lower value 1.02 | locus YDR334W, strain swr1, stronger effect = lower value 0.995 | locus YDR335W, strain msn5, stronger effect = lower value 0.986 | locus YDR388W, stronger effect = lower value 1.01 | locus YDR392W, strain spt3, stronger effect = lower value 0.887 | locus YDR502C, strain sam2, stronger effect = lower value 1.01 | locus YEL003W, strain gim4, stronger effect = lower value 1.02 | locus YEL037C, strain rad23, stronger effect = lower value 1.01 | locus YEL061C, strain CIN8 (second series), stronger effect = lower value 1 | locus YEL061C, strain CIN8, stronger effect = lower value 1 | locus YER015W, strain faa2, stronger effect = lower value 0.992 | locus YER016W, strain bim1, stronger effect = lower value 1.01 | locus YER110C, stronger effect = lower value 1.02 | locus YER111C, strain swi4, stronger effect = lower value 0.998 | locus YER155C, strain BEM2 (second series), stronger effect = lower value 1.02 | locus YER155C, strain BEM2, stronger effect = lower value 1 | locus YER167W, strain BCK2, stronger effect = lower value 1.01 | locus YFR010W, strain ubp6, stronger effect = lower value 1.02 | locus YGL078C, strain dbp3, stronger effect = lower value 1.01 | locus YGL086W, strain mad1, stronger effect = lower value 1.01 | locus YGL167C, strain pmr1, stronger effect = lower value 0.992 | locus YGL173C, strain kem1, stronger effect = lower value 1.02 | locus YGL227W, strain vid30, stronger effect = lower value 0.999 | locus YGL240W, strain doc1, stronger effect = lower value 1.03 | locus YGL248W, strain PDE1, stronger effect = lower value 0.998 | locus YGL253W, strain hxk2, stronger effect = lower value 0.996 | locus YGR078C, strain PAC10, stronger effect = lower value 0.971 | locus YGR135W, strain pre9, stronger effect = lower value 1.01 | locus YGR229C, strain SMI1, stronger effect = lower value 0.97 | locus YGR252W, strain gcn5, stronger effect = lower value 0.984 | locus YHR013C, strain ard1, stronger effect = lower value 0.987 | locus YHR027C, strain rpn1, stronger effect = lower value 0.999 | locus YHR030C, strain SLT2, stronger effect = lower value 1 and 0.973 | locus YHR079C, strain IRE1 (second series), stronger effect = lower value 1.01 | locus YHR079C, strain IRE1, stronger effect = lower value 0.973 | locus YHR094C, strain hxt1, stronger effect = lower value 1.01 | locus YHR129C, strain ARP1, stronger effect = lower value 1.01 | locus YHR142W, strain chs7, stronger effect = lower value 1 | locus YHR200W, strain rpn10, stronger effect = lower value 1.01 | locus YIL066C, strain RNR3, stronger effect = lower value 1.01 | locus YIL073C, strain SPO22, stronger effect = lower value 1.02 | locus YIL125W, strain kgd1, stronger effect = lower value 1 | locus YIR030C, strain dcg1, stronger effect = lower value 1.02 | locus YJL092W, strain hpr5, stronger effect = lower value 1 | locus YJL095W, strain BCK1 (second series), stronger effect = lower value 1 | locus YJL095W, strain BCK1, stronger effect = lower value 1.01 and 0.972 | locus YJL115W, strain asf1, stronger effect = lower value 0.992 | locus YJL129C, strain trk1, stronger effect = lower value 0.996 | locus YJL134W, strain LCB3, stronger effect = lower value 1 | locus YJL154C, strain vps35, stronger effect = lower value 1.01 | locus YJL164C, strain tpk1, stronger effect = lower value 0.968 | locus YJL166W, strain qcr8, stronger effect = lower value 1.02 | locus YJL168C, strain set2, stronger effect = lower value 1.01 | locus YJL187C, strain SWE1 (second series), stronger effect = lower value 1.01 | locus YJR043C, strain POL32, stronger effect = lower value 1.01 | locus YJR066W, strain TOR1, stronger effect = lower value 0.937
